Experimental findings from PubChem BioAssay are described below.

Assay [1] can be described thus: stimulators of nuclear beta-catenin in C2C12, primary screen, imaging, WNT3A-conditioned medium, mouse C2C12, NPC library (AID 1117326; in the data active = nuclear beta-catenin stimulation mostly above about 4.2%, no sharp cut-off; inactive = mostly below about 10%). The settings on record: stronger effect = higher value.
Assay [2] in a line: stimulators of insulin release from INS-1E, primary screen, cell-based, 5 mM glucose, NPC library (AID 1117329;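 active = compound raises insulin release from rat beta cells at 5 mM glucose, no numeric limit stated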). The settings on record: rat INS-1E insulin secretion, at 10 µM, stronger effect = higher value.
A short description of assay [3]: growth inhibition of GSK3B-pretreated HCT116 cells – cell-based, CellTiter-Glo, 0.2 to 20 µM (AID 1117336;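 active = compounds lowering colon cancer cell viability after pretreatment blocking the GSK3B kinase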). The settings on record: HCT116 viability after GSK3B inhibitor, at 20 µM, stronger effect = higher value. A general note: In ATP-based viability assays light output follows the ATP content of the culture.
The nature of assay [4]: inhibition of endothelial tube formation, primary screen, imaging, VEGF stimulated, CD31 staining, tube area, NPC library (AID 1117340;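 active = compound that reduces growth-factor-driven endothelial tube area in a mixed cell culture, no cutoff stated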). The conditions noted are these: VEGF-stimulated ADSC/ECFC co-culture, at 10 µM, stronger effect = higher value.
The nature of assay [5]: glucagon-like peptide 1 release enhancers, primary assay, NCI-H716 cell line, NPC library (AID 1117341;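 active = compound raises GLP1 secretion from the human gut endocrine cells, with no numeric limit stated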). The settings on record: NCI-H716 cells, at 10 µM, stronger effect = higher value.
Assay [6] in a line: HCT116 colon cancer cell growth inhibition, primary screen, CellTiter-Glo luminescence, NPC library (AID 1117342;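 active = compounds that lower survival of HCT116 colon cancer cells in the luminescence readout, no numeric limit stated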). The conditions noted are these: at 20 µM (top of the series).
Assay [7] is described as follows: CellTiter-Glo luminescent readout of SW480 viability loss, NPC library primary (AID 1117343;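 active = compounds that lower viability of the colon cancer cells in the luminescence readout, with no numeric limit stated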). The conditions noted are these: CellTiter-Glo luminescence; at 20 µM (top of the series).
The nature of assay [8]: decreased DLD-1 cellular survival, CellTiter-Glo luminescent readout, NPC compound collection, primary HTS (AID 1117346;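 active = compounds that lower survival of DLD-1 colon cancer cells in the luminescence readout, no cutoff given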). The settings on record: DLD-1 viability, CellTiter-Glo luminescence; at 20 µM (top of the series).
The target in assay [9] is 6-phosphogluconate dehydrogenase, decarboxylating (Homo sapiens) (UniProt P52209). As to the kind of experiment: 6PGD enzyme inhibitors, primary screen, biochemical, human, recombinant enzyme, NADPH absorbance (AID 1159550;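 active = at least 20% inhibition of 6-phosphogluconate dehydrogenase activity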). The conditions noted are these: recombinant 6PGD, NADPH absorbance 341 nm; at 10 µM; stronger effect = higher value.
The nature of assay [10]: modulation of C. elegans fzo-1 (AID 1259413; call rule not given here;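 also: fzo-1 mutant C. elegans worms in liquid wells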). The settings on record: C. elegans fzo-1 modulator screen, mean read-out; stronger effect = higher value.
Assay [11] in a line: differential killing of epithelial or mesenchymal cells, primary screen, imaging, PC-3E GFP, TEM4-18 mCherry, co-culture (AID 1345086;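 active = compounds killing one labelled cell type while sparing the other, by normalised counts and ratio limits, not self-fluorescent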;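 as to all read-outs here: cells exposed to compound for 72 h before imaging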;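 as to red/green cell ratio (normalised): normalised mesenchymal count divided by normalised epithelial count so high means epithelial killing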). The settings on record: imaging cell counts, at 1 µM; for red/green cell ratio (normalised): actives lie on both sides, counts scaled to control wells, 1 = unselective.
The nature of assay [12]: survival rescue of mitochondrial mutant cells in low glucose, primary screen, MELAS cybrids, Rieske KO mouse fibroblasts, CellTiter-Glo (AID 1508586;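 active = mean z-score across replicates of 1.96 or higher in either the MELAS or the Rieske mutant cell line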;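 also: z relative to plate mean and SD of compound and empty wells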).
The target in assay [13] is NAD(+) hydrolase SARM1 (Homo sapiens) (UniProt Q6SZW1). Briefly: SARM1 TIR NADase inhibitors, cell lysate, NAD-Glo luminescence (AID 1508614;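 active = compound whose remaining NAD level is above about 45 nM, limit read from the data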;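 also: higher remaining NAD means stronger inhibition of SARM1 NADase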). The conditions noted are these: SAM-TIR HEK293T lysate NADase, at 1 µM, stronger effect = higher value.
Assay [14] addresses Mitogen-activated protein kinase 7 (Homo sapiens) (UniProt Q13164). As to the kind of experiment: ERK5 transactivation activators in reporter cells, primary screen, cell-based, HTS (AID 1508626;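 active = luciferase signal above three times the same-plate solvent-only control wells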;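 also: luciferase driven by Gal4-ERK5 fusion binding five Gal4 sites before minimal TATA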). The settings on record: HeLa Gal4-ERK5 transactivation, 18 h, at 5 µM, stronger effect = higher value.
The next assay deals with F380Y. Briefly: modulators of BK channel variants, profiling panel, selectivity assay, cell-based, U2OS BacMam, thallium flux, beta subunits (AID 1259406).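 Also: initial slope of Thallos dye fluorescence rise after thallium is added; log ratio against the mean of 0.3% DMSO vehicle wells on the same plate.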 The conditions noted are these: at 30 µM.
For another assay, the system named is F380Y/beta1. Described as above. The settings on record: at 30 µM.
For another assay, the system named is F380Y/beta2Delta. The description is as above. The conditions noted are these: at 30 µM.
Assay [15] can be described thus: sensitizers of A549 cells to miR-34 induction, primary screen, imaging, A549 dox-inducible miR-34, nuclei and caspase counts (AID 1347080;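 active = compounds whose cell count with miR-34 switched on is under 0.7 times the count with it off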). The settings on record: A549 miR-34 inducible, Hoechst nuclei count, 48 h.
[16] abbreviates: measured here: epithelial PC-3E GFP cell survival.
Where [17] appears, read: measured here: mesenchymal TEM4-18 mCherry cell survival.
[18] abbreviates: MELAS cybrid survival, CellTiter-Glo 48 h, stronger effect = higher value.
Setting [19] is: Rieske KO mouse fibroblast survival, CellTiter-Glo 72 h.

Several values for one entry are separate records, joined by “and”; a condition that tells them apart may be missing. Equal values may be shown once. Activity calls are given as the source filed them.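 The calls were made as follows, unless noted: active = thallium flux through the channel raised or lowered by more than 3 SD from vehicle-only wells, actives on both sides; inactive = the rest.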

Chain of Mitogen-activated protein kinase 7 (Homo sapiens) (Q13164 whole entry, looked up, the tested form may be a part): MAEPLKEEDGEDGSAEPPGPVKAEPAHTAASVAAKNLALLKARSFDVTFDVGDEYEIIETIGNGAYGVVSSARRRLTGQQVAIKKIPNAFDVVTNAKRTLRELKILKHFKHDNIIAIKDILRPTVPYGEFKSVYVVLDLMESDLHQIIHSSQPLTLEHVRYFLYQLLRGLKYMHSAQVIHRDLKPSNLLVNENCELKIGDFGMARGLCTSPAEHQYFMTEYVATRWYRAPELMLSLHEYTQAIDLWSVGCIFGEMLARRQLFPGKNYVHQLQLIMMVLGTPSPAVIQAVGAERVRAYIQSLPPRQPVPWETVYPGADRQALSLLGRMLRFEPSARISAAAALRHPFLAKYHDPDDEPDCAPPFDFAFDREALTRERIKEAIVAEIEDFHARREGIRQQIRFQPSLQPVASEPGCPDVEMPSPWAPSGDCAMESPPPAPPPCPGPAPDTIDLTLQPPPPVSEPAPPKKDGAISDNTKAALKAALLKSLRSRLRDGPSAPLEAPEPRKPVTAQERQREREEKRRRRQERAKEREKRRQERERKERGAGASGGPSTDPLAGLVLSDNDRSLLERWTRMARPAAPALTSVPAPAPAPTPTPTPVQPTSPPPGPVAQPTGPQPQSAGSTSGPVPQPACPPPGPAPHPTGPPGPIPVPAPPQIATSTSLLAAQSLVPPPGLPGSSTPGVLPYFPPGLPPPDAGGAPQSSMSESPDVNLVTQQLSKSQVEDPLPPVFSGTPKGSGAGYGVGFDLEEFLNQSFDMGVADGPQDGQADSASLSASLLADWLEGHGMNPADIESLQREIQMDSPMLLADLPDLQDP
Chain of 6-phosphogluconate dehydrogenase, decarboxylating (Homo sapiens) (P52209 whole entry, looked up): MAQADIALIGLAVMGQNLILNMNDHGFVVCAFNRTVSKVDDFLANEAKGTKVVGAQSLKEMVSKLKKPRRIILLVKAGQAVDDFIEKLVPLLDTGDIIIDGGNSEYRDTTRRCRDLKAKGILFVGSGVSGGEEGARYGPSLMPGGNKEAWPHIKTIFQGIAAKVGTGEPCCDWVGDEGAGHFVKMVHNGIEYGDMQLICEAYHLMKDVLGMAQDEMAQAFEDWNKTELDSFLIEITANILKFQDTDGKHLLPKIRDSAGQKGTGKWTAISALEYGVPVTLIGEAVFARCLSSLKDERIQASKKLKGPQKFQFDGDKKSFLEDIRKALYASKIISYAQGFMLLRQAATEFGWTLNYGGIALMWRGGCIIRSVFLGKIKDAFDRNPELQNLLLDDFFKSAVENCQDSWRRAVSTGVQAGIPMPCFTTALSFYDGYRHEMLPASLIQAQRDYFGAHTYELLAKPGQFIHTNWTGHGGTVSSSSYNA
Chain of NAD(+) hydrolase SARM1 (Homo sapiens) (Q6SZW1 whole entry, looked up, the tested form may be a part): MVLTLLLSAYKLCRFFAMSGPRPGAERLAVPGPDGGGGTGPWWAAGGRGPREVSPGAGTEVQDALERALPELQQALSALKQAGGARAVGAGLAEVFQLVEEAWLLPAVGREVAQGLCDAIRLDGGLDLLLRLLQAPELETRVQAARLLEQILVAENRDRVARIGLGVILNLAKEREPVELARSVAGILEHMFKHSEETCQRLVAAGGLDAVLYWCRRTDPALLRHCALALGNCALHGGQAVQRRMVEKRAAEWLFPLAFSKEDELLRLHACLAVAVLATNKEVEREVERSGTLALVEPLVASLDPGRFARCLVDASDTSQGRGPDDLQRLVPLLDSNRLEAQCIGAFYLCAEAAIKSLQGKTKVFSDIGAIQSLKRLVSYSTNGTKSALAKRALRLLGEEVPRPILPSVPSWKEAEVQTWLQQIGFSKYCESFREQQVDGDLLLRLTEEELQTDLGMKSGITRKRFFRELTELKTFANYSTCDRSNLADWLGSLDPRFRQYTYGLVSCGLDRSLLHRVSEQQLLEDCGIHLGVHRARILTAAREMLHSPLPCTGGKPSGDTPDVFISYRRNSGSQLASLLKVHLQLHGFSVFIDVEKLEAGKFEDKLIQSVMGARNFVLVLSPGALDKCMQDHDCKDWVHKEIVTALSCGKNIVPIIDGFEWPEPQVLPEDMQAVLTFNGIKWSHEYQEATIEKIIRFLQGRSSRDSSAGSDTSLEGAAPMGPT

As a reminder, the inhibition is the drop in the measured response relative to a control, in per cent. As to `CCCNCC(O)COc1ccccc1C(=O)CCc1ccccc1` (configuration not stated), the nuclear beta-catenin stimulation in assay [1] (at 10 µM) is 0.3% (inactive); in assay [1] (stimulation, at 2 µM), 0.1%. Besides, the insulin secretion stimulation in assay [2] was 32.4% (active). The viability decrease in [3] was 7.9% (inactive). For the same compound, in assay [4], the tube area decrease was 24.9% (inactive). Also, the GLP1 secretion stimulation in [5] is -2.7% (inactive). For the same compound, the inhibition of viability in [6] was 32.5% (inactive). The viability decrease (inhibition) in assay [7] is 41% (inactive); in assay [8], 10.6% (inactive). Moreover, in assay [9], the inhibition was -5.6% (inactive). In assay [10], the mean signal was 272 (inactive). In assay [11], the red/green cell ratio (normalised) is 1.04 (inactive). Further, the normalised cell number in assay [11] (setting [16]) turned out to be 1.35; in assay [11] (setting [17]) it was 1.41. Also, the z-score was -0.438 (inactive) and -0.541 (inactive) and -0.854 (inactive) in assay [12] (setting [18]); -0.529 and -0.098 and 0.366 in [12] (setting [19]). Besides, the remaining NAD in assay [13] was 10 nM (inactive). In addition, in [14], the luciferase signal is 116 AU (inactive). The log fold change Tl+ flux is 0.197 (active) with F380Y, 0.0626 (inactive) in the assay with F380Y/beta1 and 0.0815 (active) in the assay with F380Y/beta2Delta.

In the case of `NS(=O)(=O)c1cc2c(cc1Cl)NC=NS2(=O)=O`, the nuclear beta-catenin stimulation in assay [1] (at 10 µM) is -0.3% (inactive); in [1] (stimulation, at 2 µM), 3%. Besides, the insulin secretion stimulation in [2] is -0.7% (inactive). For the same compound, in assay [3], the viability decrease is -4.3% (inactive). Moreover, in [4], the tube area decrease is 3.2% (inactive). For the same compound, the GLP1 secretion stimulation in assay [5] is 1.5% (inactive). For the same compound, in [6], the inhibition of viability is -1.55% (inactive). The results for the viability decrease (inhibition) in assay [7] and in assay [8] were 5.5% (inactive) and -6.2% (inactive), respectively. Also, the inhibition in assay [9] is 11.5% (inactive). Besides, the mean signal in assay [10] was 245 (inactive). Besides, in assay [11], the red/green cell ratio (normalised) was 1.16 (inactive). Besides, the normalised cell number in assay [11] (setting [16]) turned out to be 0.39; in assay [11] (setting [17]) it was 0.45. In addition, the z-score in [12] (setting [18]) was -0.0786 (inactive) and 0.00114 (inactive); in [12] (setting [19]), 0.72 and -0.309. For the same compound, the remaining NAD in assay [13] was 10 nM (inactive). Moreover, the luciferase signal in [14] was 52 AU (inactive). Besides, the log fold change Tl+ flux was 0.0512 (inactive) in the assay on F380Y, 0.0165 (inactive) in the assay on F380Y/beta1 and -0.00499 (inactive) in the assay on F380Y/beta2Delta.

As to `O=S(=O)(O)CCS`, the nuclear beta-catenin stimulation in assay [1] (at 10 µM) was 1.9% (inactive); in [1] (stimulation, at 2 µM) it was 1.8%. In addition, the insulin secretion stimulation in assay [2] is 1.6% (inactive). For the same compound, the viability decrease in assay [3] was 4.9% (inactive). In addition, the tube area decrease in assay [4] is 11.9% (inactive). For the same compound, the GLP1 secretion stimulation in assay [5] was 2.6% (inactive). Besides, in assay [6], the inhibition of viability is -4.57% (inactive). Besides, the viability decrease (inhibition) is -2.4% (inactive) in assay [7] and -8.8% (inactive) in assay [8]. The inhibition in assay [9] was 6.93% (inactive). Also, the mean signal in assay [10] was 248 (inactive). The red/green cell ratio (normalised) in assay [11] is 1 (inactive). For the same compound, the normalised cell number in assay [11] (setting [16]) was determined as 1.08; in [11] (setting [17]), 1.09. Besides, the fold change in assay [15] (stronger effect = lower value, cell number ratio, induced over uninduced) is 0.934 (inactive) and 0.882 (inactive); in assay [15] (measured here: relative caspase fold change +Dox/-Dox), 3.36 and 0.596 and 4.13. For the same compound, the cell count is 9790 and 9090 and 11400 in assay [15] (measured here: total cells with miR-34 induction, stronger effect = lower value); 10500 and 9730 and 12900 in assay [15] (measured here: total cells without miR-34 induction). Further, the z-score in [12] (setting [18]) is -0.16 (inactive) and 0.426 (inactive); in [12] (setting [19]), 0.659 and -0.304. Besides, the remaining NAD in assay [13] was 10 nM (inactive). In assay [14], the luciferase signal is 20 AU (inactive). Further, the figures for the log fold change Tl+ flux in the assay with F380Y, with F380Y/beta1 and in the assay with F380Y/beta2Delta were -0.0468 (inactive), 0.0507 (inactive) and 0.0371 (inactive), respectively.
